Our source for the growth values is PubChem BioAssay (NCI).

Experiment in all cases: NCI-60 one-dose screen, 48 h (100 = growth as untreated, 0 = no growth, -100 = all killed)
Holding throughout (conditions): 10 µM

Experiment [1] concerns HCT-15 colon.
For experiment [2], the system named is HT29 colon.
In experiment [3] the test system is SNB-75 CNS.
Experiment [4] deals with SNB-19 CNS.
Experiment [5] concerns U251 CNS.
For experiment [6], the system named is PC-3 prostate.
For experiment [7], the system named is SK-MEL-5 melanoma.
The test system of experiment [8] is UACC-62 melanoma.
For experiment [9], the system named is LOX IMVI melanoma.
The subject of experiment [10] is SK-MEL-28 melanoma.
The subject of experiment [11] is SK-MEL-2 melanoma.
The test system of experiment [12] is SN12C renal.
In experiment [13] the test system is UO-31 renal.
In experiment [14] the test system is TK-10 renal.
The test system of experiment [15] is ACHN renal.
The test system of experiment [16] is CAKI-1 renal.
The test system of experiment [17] is CCRF-CEM leukemia.
Experiment [18] concerns MOLT-4 leukemia.
Experiment [19] deals with A498 renal.

The panel holds about 83,000 compounds, 20% with a hit somewhere; the sample as a whole holds those more often.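 Method: cells in 96-well plates; compound added at one concentration; 48 h incubation; percent growth measured; values under 10 scored active.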 A number with no mark means an inactive call. Activity calls are given as the source filed them.

Turning to `COc1ccc(C2C=C(c3ccc(OC)c(OC)c3)N=C3SC=CN32)c(Br)c1` (configuration not stated), the growth is 41.9% in experiment [1]; 33.7% in experiment [2]; 85.5% in experiment [3]; 73% in experiment [4]; 43.7% in experiment [5]; 48.9% in [6]. Also, the growth in [7] is 63.6%; in experiment [8], 68.9%; in experiment [9], 23.3%; in [10], 89.8%; in [11], 104%; in experiment [12], 75%. Also, the growth in [13] was 67.9%; in experiment [14], 106%; in [15] it was 76.6%; in experiment [16], 71.5%; in experiment [17], -2.4% (active); in experiment [18], 25.1%.
In the case of `COc1ccc(S(=O)(=O)Nc2cc(/C=C\c3cc(OC)c(OC)c(OC)c3)ccc2OC)cc1`, the growth was 7.86% (active) in experiment [1]; -13.4% (active) in experiment [2]; -2.76% (active) in experiment [3]; 55.1% in experiment [4]; 0.353% (active) in experiment [5]; -2.4% (active) in experiment [6]. The growth in experiment [7] is -20.1% (active); in experiment [8] it was 27.8%; in experiment [9], 19.3%; in experiment [10], 48.8%; in experiment [11], 5.84% (active); in experiment [12] it was 15.6%. Besides, the growth in [13] is 24.6%; in experiment [14], 39.6%; in experiment [15] it was 18.7%; in experiment [16] it was 26%; in experiment [19] it was -19.2% (active); in experiment [17], 15.4%. Moreover, the growth in [18] is 8.46% (active).
In the case of `CCc1ccc(-c2nnc(COc3ccc(-c4nc5ccc(C)cc5[nH]4)cc3OC)o2)cc1`, the growth in [1] was 21.9%; in [2], 48.9%; in experiment [3], -50% (active); in [4] it was 77.5%; in [5] it was 25.5%; in experiment [6], 36.6%. The growth is 15.3% in experiment [7]; 79.6% in experiment [8]; 48.2% in [9]; 77.4% in experiment [10]; 104% in experiment [11]; 10.7% in experiment [12]. For the same compound, the growth in [13] is 38.2%; in experiment [15], -8.12% (active); in experiment [16], 30.3%; in experiment [19], 84.1%; in [17], 6.98% (active); in experiment [18], 38.6%.
Turning to `CCCCCCCC/C=C/CCCCCCCCC1=NCCN1CCO`, the growth in [1] is 59.2%; in experiment [2], 19.7%; in experiment [3], 57.3%; in [4], 92.8%; in experiment [5] it was 54.1%; in experiment [6] it was 46.2%. For the same compound, the growth was 85.6% in [7]; 90.5% in experiment [8]; -7.51% (active) in experiment [9]; 90.5% in [10]; 95.1% in [11]; 64.1% in experiment [12]. In addition, the growth in [13] was 38.5%; in experiment [14], 124%; in [15], 58.7%; in [16], 80.5%; in experiment [17], 19.7%; in [18], 34.3%.
With `O=C(Nc1ccc(OS(=O)(=O)Cc2ccccc2)cc1)C12CC3CC(CC(C3)C1)C2`, the growth in experiment [1] is 56.8%; in experiment [2], 9.75% (active); in [3], 114%; in experiment [4], 91.4%; in experiment [5], 67.7%; in experiment [6], 55.6%. For the same compound, the growth is 63.3% in experiment [7]; 81.6% in experiment [8]; 68% in experiment [9]; 103% in experiment [10]; 102% in [11]; 88.3% in experiment [12]. Moreover, the growth in experiment [13] is 78.4%; in experiment [14], 112%; in experiment [15] it was 99.8%; in experiment [16], 84.2%; in experiment [17] it was 85.2%; in experiment [18], 41.5%.
Regarding `COc1ccccc1S(=O)(=O)Nc1ccc2c(c1)CN(C)C(=O)N2`, the growth in experiment [1] is 40.8%; in experiment [2], 22.8%; in [3], 17.5%; in experiment [4], 54.1%; in experiment [5], 50%; in [6], 35.3%. Further, the growth in experiment [7] was 40.5%; in experiment [8] it was 29.3%; in experiment [9], 29.1%; in experiment [10] it was 48.9%; in experiment [11], 47.6%; in experiment [12], 53.2%. In addition, the growth is 10.2% in experiment [13]; 17.3% in experiment [14]; 34.7% in experiment [15]; 21.2% in experiment [16]; -2.92% (active) in experiment [19]; 48.9% in experiment [17]. For the same compound, the growth in experiment [18] is 38.4%.
For `COc1cccc2c1C(=O)c1c(O)c3c(c(O)c1C2=O)C[C@@](O)(C(=O)COC(=O)c1ccccc1)C[C@@H]3OC1CC(N)C(O)C(C)O1` (some centres not stated), the growth in [1] is -72% (active); in experiment [2], -95.1% (active); in experiment [3] it was -84.3% (active); in experiment [4], -75.4% (active); in [5], -95.4% (active); in experiment [6], -95.6% (active). For the same compound, the growth in experiment [7] was -97.2% (active); in experiment [8], -97% (active); in [9] it was -87.1% (active); in [10], -88.9% (active); in [11] it was -92% (active); in experiment [12], -86% (active). In addition, the growth was -93.1% (active) in [13]; -79.8% (active) in [14]; -95.6% (active) in [15]; -89.3% (active) in experiment [16]; -66.2% (active) in experiment [19]; -54% (active) in experiment [17]. Also, in experiment [18], the growth was -66% (active).
Regarding `COc1cc(C2C=C(c3ccc(Cl)cc3)N=C3SC(C)=CN32)cc(OC)c1OC` (configuration not stated), the growth was 84.7% in experiment [1]; 79.1% in experiment [2]; 81.8% in experiment [3]; 91.5% in experiment [4]; 85.1% in experiment [5]; 89.2% in experiment [6]. The growth is 91.9% in [7]; 85.5% in [8]; 96.8% in experiment [9]; 105% in [10]; 102% in [11]; 90.6% in [12]. Further, the growth in experiment [13] is 79.3%; in experiment [14], 71%; in [15], 105%; in experiment [16], 88.7%; in experiment [17] it was 89.2%; in [18], 80.2%.
